# Data published in PubChem BioAssay (NCI).
# About 79,000 compounds went through this panel and 15% of them were active in at least one assay; those are over-represented in the sample as a whole. Unmarked numbers belong to inactive results. Active and inactive are the calls of the source. Cut-off read from the data, not from the text of the source: active = growth inhibition above about 70%; inactive = the rest.
# How the values were obtained:
# [1] = NCI Yeast Anticancer Drug Screen. Data for the rad50 strain (AID 155);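 note: 0% = growth of vehicle-only cultures of the same strain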; details: S. cerevisiae rad50 strain growth inhibition; at 50.0 µM; hits give high values
# Summary of the method: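 Readout: growth inhibition relative to vehicle-treated cultures. Compound exposure was carried out in a genetically defined yeast strain deficient in DNA damage repair.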
# [2] = NCI Yeast Anticancer Drug Screen. Data for the mec2-1 strain (AID 157); details: S. cerevisiae mec2-1 strain, at 50.0 µM, hits give high values
# Summary of the method: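 Mutant yeast (mec2-1) grown with compound; growth inhibition relative to vehicle control reported.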
# [3] = NCI Yeast Anticancer Drug Screen. Data for the sgs1 mgt1 strain (AID 161);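 note: 0% = growth of cultures given vehicle only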; details: S. cerevisiae sgs1 mgt1 strain, at 50.0 µM, hits give high values
# Summary of the method: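 Yeast cells carrying a defined DNA-repair defect were exposed to test compounds. Growth inhibition was measured relative to vehicle-treated controls.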
# [4] = NCI Yeast Anticancer Drug Screen. Data for the cln2 rad14 strain (AID 165);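 note: 0% = growth equal to vehicle treated cultures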; details: S. cerevisiae cln2 rad14 strain, at 50.0 µM, hits give high values
# Summary of the method: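 Readout is yeast growth inhibition versus vehicle-treated controls, using a strain with cln2 and rad14 alterations exposed to compound.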
# [5] = NCI Yeast Anticancer Drug Screen. Data for the bub3 strain (AID 167); details: S. cerevisiae bub3 mutant strain, at 50.0 µM, hits give high values
# Summary of the method: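 Readout: yeast growth inhibition, expressed relative to vehicle-only wells. The test organism is a mutant strain from a panel with lesions in DNA repair or checkpoint genes.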
# [6] = NCI Yeast Anticancer Drug Screen. Data for the mlh1 rad18 strain (AID 175); details: S. cerevisiae mlh1 rad18 strain growth inhibition; at 50.0 µM; hits give high values
# Summary of the method: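 Genetically defined yeast (DNA repair-deficient) exposed to compounds; growth inhibition determined relative to vehicle.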
Compound,growth inhibition [1],growth inhibition [2],growth inhibition [3],growth inhibition [4],growth inhibition [5],growth inhibition [6]
CN(C)CCC(=O)N1CCc2c([nH]c3ccccc23)C1c1cccnc1 (stereo not given),-15.2%,-34.6%,-21.6%,6.55%,5.65%,-40.5%
OC/C(I)=C(I)\C(I)=C(\I)CO,99.2% (active),99.3% (active),99.5% (active),99.4% (active),98.7% (active),99.4% (active)
Nc1ccccc1SC1CC(=O)N(c2ccc(Br)cc2)C1=O (stereo not given),13.2%,3.4%,2.75%,10.8%,26.6%,12.3%
CCCN1c2c3c(O)c4c(O)c(C)c5c(c4c2O)C(=O)C(C)(O/C=C/C(OC)C(C)C(OC(C)=O)C(C)C(O)C(C)C(O)C(C)/C=C/C=C(/C)C(=O)N3C1C)O5 (stereo not given),22.6%,35.9%,44%,37.2%,19%,18.2%
O=C1C=C(Nc2ccccc2)c2ccc(S(=O)(=O)O)cc2C1=O,0.4%,-6.9%,10.1%,-0.8%,-29.1%,-6.55%
CC(=O)NC(CCC(=O)C=[N+]=N)C(=O)O (stereo not given),18.4%,-14.7%,33.5%,14.1%,23.8%,12.6%
COc1cc2c(c([N+](=O)[O-])c1)NC(=O)C(C)S2 (stereo not given),-11.3%,-33.6%,-19.4%,28.8%,2.15%,3.65%
COc1ccc(/C=C/C(=O)OCCC(C)C)cc1,3.7%,-16.3%,3.5%,16.9%,-21.2%,-16.7%
CCOC(=O)c1c[nH]c2c(C(F)(F)F)cccc2c1=O,15.6%,-9.1%,1.55%,8.75%,24.6%,14.6%
CCOC(=O)C1=NN(c2ccccc2)C(=O)/C1=C\n1c(=S)sc2ccccc21,-7.25%,-24.4%,-6.5%,-16.1%,-11.8%,-2.4%
COc1ccc(C23C(=O)c4ccccc4N2O[C@H]2C(=O)N(c4ccccc4)C(=O)[C@H]23)cc1 (stereo not given in full),-22.2%,20.1%,-36.5%,7.9%,-30.6%,-21.1%
CC1(C)CNC(C)(C)CN1,-4.45%,-11.8%,4.35%,1.1%,17.5%,-18%
Clc1ccc(C2ON=C(c3ccccc3)N2C23CC4CC(CC(C4)C2)C3)c(Cl)c1 (stereo not given),-18.9%,-26.4%,-12.4%,-48.6%,-21.4%,-21.5%
CSc1nc(N(C)C)c2[nH]ncc2n1,5.25%,-0.5%,-3.6%,-10.6%,19.7%,3.25%
COc1ccc(Nc2cccc(Cl)c2)cc1,97% (active),98.2% (active),96.5% (active),95.9% (active),95.6% (active),97.8% (active)
O=C(c1nc2ccc([N+](=O)[O-])cc2[nH]c1=O)C(O)c1ccc2c(c1)OCO2 (stereo not given),32.4%,-9.25%,-11.1%,11.1%,-1.25%,0.35%
CC1(C)OC(=O)C=C([O-])O1.CC1(C)OC(=O)C=C([O-])O1.O=c1c(O)c(-c2ccc([O-])cc2[O-])oc2cc(O)cc(O)c12.[Ti+4],-45.6%,9.05%,-29.4%,-7.85%,-4.55%,-16.2%
COc1ccc(C2c3cc4c(cc3OC(C)(O)C2C)OCO4)c(OC)c1OC (stereo not given),3.45%,5.7%,-1.4%,-9.25%,-5.1%,18.9%
CC1CCCC2(CN=C(Nc3ccccc3)O2)C1 (stereo not given),-13.7%,-8.45%,-7.05%,-75%,-10.1%,-6.15%
Cc1ccc(C(C)[N+](=O)[O-])cc1 (stereo not given),13.2%,18.1%,18.4%,-13.7%,0.45%,18.2%

Compound,growth inhibition [1],growth inhibition [2],growth inhibition [3],growth inhibition [4],growth inhibition [5],growth inhibition [6]
O=C(O)c1cc(Cc2ccc(I)c(C(=O)O)c2)ccc1I,20.9%,2.5%,32.9%,29%,-5.75%,40.5%
COC(=O)CCC(=O)Nc1ccccc1C(F)(F)F,-8.55%,5.3%,7.65%,3.2%,8.45%,1%
COC(=O)C1=C(C(=O)OC)SC(=C2c3ccsc3-c3sccc32)S1,-31.3%,-6.2%,-7.45%,19%,1.3%,-4.5%
C[CH2][Ge]([CH2]C)([CH2]C)[O]C(=O)CCC(=O)[O][Ge]([CH2]C)([CH2]C)[CH2]C,-2.1%,-2.9%,-3.7%,-66.7%,-0.45%,14.7%
Cc1cccc(-c2cccc(C)c2C)c1C,-6.5%,4.75%,-1.35%,11.7%,4.2%,16.1%
O=C(OCCOc1ccc(Cl)cc1Cl)c1ccccc1O,-2.4%,-17.4%,-1.85%,-12.8%,11.6%,0.3%
CCOC(=O)c1ccc(NP(=O)(Nc2ccc(C(=O)OCC)cc2)c2ccc(N)cc2)cc1,-5.65%,-17.4%,-2.25%,-65.7%,0.85%,4.25%
CC(=O)c1c(-c2ccc(Cl)cc2)c(-c2ccc(Cl)cc2)nn(CCN)c1=O,38.1%,15.2%,29.2%,24.6%,42.7%,93% (active)
Cc1cccc(C(=O)NNC(=O)c2ccc3ccccc3c2)c1,-60.3%,-49.7%,-23.9%,-3.6%,-28.9%,-33.2%
[O-][n+]1ccccc1/C=C/c1cccc[n+]1[O-],-30.1%,-31.1%,-7.55%,-22%,-0.85%,-18.4%
CC(=[N-])CC(C)=O.O=C(CC(=Nc1ccccc1)c1ccccc1)c1ccccc1.[Cu+],-21.2%,-7.5%,1.6%,29.3%,-3.45%,16.2%
COc1cccc(-c2nsc(=O)o2)c1,41.5%,23.1%,24.3%,-1.4%,52.6%,32.6%
O=C(c1ccccc1)c1c(O)c2ccccc2oc1=O,-13.6%,-24%,-7.95%,-16.8%,-4.45%,-4.5%
CN(C)CCCNc1ccc2nnn3c4ccc([N+](=O)[O-])cc4c(=O)c1c23,68.8%,35%,45.8%,55.1%,65.7%,80% (active)
CC(=O)NC(CCCc1ccccc1)C(=O)O (stereo not given),7.65%,9%,-17.1%,-23.1%,2.45%,-18.9%
CCCCCNc1ccnc(=O)[nH]1,11.8%,6.8%,2%,-39.5%,-12.9%,-12.7%
CC(C)CCC[C@@H](C)[C@H]1CC[C@H]2[C@@H]3CC[C@H]4CC5(C[C@]4(C)[C@H]3CC[C@]12C)Nc1ccccc1S5 (stereo not given in full),-8.05%,-19.9%,-6.2%,4.55%,-25.9%,-40.7%
CCOP(=O)(OCC)OC1CC(n2cc(C)c(=O)n(C)c2=O)OC1CO[Si](C)(C)C(C)(C)C (stereo not given),19.1%,1.5%,25.9%,17.6%,20.9%,-12.7%
O=C1OC(=O)C2C1C1C=CC2C1(c1ccccc1)c1ccccc1 (stereo not given),9.05%,4.25%,8.95%,-5.65%,25.5%,7%
Cc1ccc(S(=O)(=O)Nn2c(O)c(C#N)c(-c3ccc(Cl)cc3)c(C#N)c2=O)cc1,1.3%,20.3%,11.2%,11.5%,15.5%,32.3%
